# Source: PubChem BioAssay AID602179 (National Center for Advancing Translational Sciences (NCATS), 2012)
# In all, about 390,000 compounds went through this assay and about 360 (0.092%) were called active. The full list was thinned out, with actives kept by preference. Values without a mark were called inactive. Calls come from the whole dose curve; as a rule, active = well fitted inhibition curve with a large enough effect; inconclusive = small, poorly fitted or top-dose-only effect; inactive = no such curve, though single readings can be large or run the other way.
# Target: Isocitrate dehydrogenase [NADP] cytoplasmic (Homo sapiens) (UniProt O75874)
# Experiment: qHTS for Inhibitors of mutant isocitrate dehydrogenase 1 (IDH1): qHTS; note: nearly all actives have a fitted effect of over 65% in size
# Settings: IDH1-R132H enzyme, NADPH consumption, diaphorase/resazurin fluorescence; series mostly up to 76.6 µM; activity change, negative = inhibition: at the top concentration
# Excerpt: Unbiased genomic sequencing for 22 glioma genomes found recurrent mutation of isocitrate dehydrogenase 1 (IDH1) on chromosome 2q33-a gene encoding the cytosolic isoform of IIDH1associated with the tricarboxylic acid cycle (TCA) that catalyzes the oxidative decarboxylation of isocitrate, yielding alpha-ketoglutarate and CO2 via NADP+ to NADPH conversion. Subsequent studies confirmed the recurrent IDH mutations in up to 70% of secondary gliomas and in 10% of AML cases. […] This in effect defines IDH1 as an oncogene, and provides an extraordinary opportunity to discover chemical probes against mutant IDH1 that may translate into much needed new therapies for glioma and AML patients. […] NIH Chemical Genomics Center [NCGC] NIH Molecular Libraries Probe Centers Network [MLPCN] MLPCN Grant: DA032129 Assay Submitter (PI): Lenny Dang, Agios Pharmaceuticals
# IDH1-R132H (0.5 ug/mL) was dispensed into black, solid-bottom 1536-well plates at 3 uL/well in 20 mM Tris-HCl (pH 7.5), 150 mM NaCl, 10 mM MgCl2, 4 mM beta-ME, and 0.05% protease-free BSA. Then, 23 nL of compounds or DMSO were delivered to each well using a pin tool. A pre-read was run on the Viewlux to identify fluorescent compounds (540 nm excitation filter, 598 nm emission filter, bodipy mirror and 2 second exposure). After 30 minutes of incubation with compound, 3 uL of substrate mix were dispensed (0.016 mM NADPH, 2 mM alpha-KG, 20 mM Tris-HCl (pH 7.5), 150 mM NaCl, 10 mM MgCl2, and 0.05% protease-free BSA). Plates were spun for 1 min at 1000xg and incubated at room temperature for 80 min. Then 1.5 uL of each detection reagent component for the coupling system were added (0.12 mg/mL diaphorase and 0.072 mM resazurin, each in 20 mM Tris-HCl (pH 7.5), 150 mM NaCl, 10 mM MgCl2, and 0.05% protease-free BSA ) The protein, substrate and two detection components were maintained at 4 °C throughout the screen. Additionally, the substrate and resazurin reagents were protected from light. The plates were measured on an Envision plate reader for fluorescence signal using a 540 nm excitation filter and 590 nm emission filter with 10 flashes. 1x and 0x (no-enzyme) IDH1-R132H enzyme control were used to normalize %Activity of identified inhibitors; 0x enzyme values corresponded to 100% Activity (full inhibition), while 1x IDH1-R132H enzyme values were used to normalize 0%Activity (no inhibition). Concentration-response curves were fitted to the signals arising from the resulting fluorescence. The concentration-effect curves were then classified based on curve quality (r2), response magnitude and degree of measured activity, and compounds were subsequently categorized based on their curve class. […] Keywords: isocitrate dehydrogenase, IDH1, IDH1-R132H, MLSMR, MLPCN, NIH Roadmap, qHTS, NCGC
# % is set by controls: 0 for no effect and ±100 for the full control effect; potency is the fitted concentration of half-maximal effect.
# Isocitrate dehydrogenase [NADP] cytoplasmic (Homo sapiens), sequence (O75874 whole entry R132H, change not shown): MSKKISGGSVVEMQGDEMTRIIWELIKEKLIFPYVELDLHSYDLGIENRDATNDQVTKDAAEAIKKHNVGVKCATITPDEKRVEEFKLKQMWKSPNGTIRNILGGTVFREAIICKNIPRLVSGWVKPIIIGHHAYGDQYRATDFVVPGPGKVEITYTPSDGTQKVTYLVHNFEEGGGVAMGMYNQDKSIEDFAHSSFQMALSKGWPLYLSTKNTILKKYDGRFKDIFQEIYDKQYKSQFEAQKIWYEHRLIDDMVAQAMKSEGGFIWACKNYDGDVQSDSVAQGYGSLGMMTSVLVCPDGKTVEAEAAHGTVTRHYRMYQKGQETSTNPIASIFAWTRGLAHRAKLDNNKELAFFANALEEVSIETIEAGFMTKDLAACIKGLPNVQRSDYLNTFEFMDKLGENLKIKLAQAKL
Structure (SMILES),Potency,"activity change, negative = inhibition [%]"
O=C(Nc1ccc(Cl)cc1C(=O)c1ccccc1)c1cc(Cl)cc(Cl)c1,–,-0.857
CCOCCc1c(O)[nH]c(=S)[nH]c1=O,–,0
CC(C)(C)c1ccc(S(=O)(=O)Nc2ccc(O)c(Sc3nc4ccccc4s3)c2)cc1,39.8 µM (active),–
Cn1c(O)c(C=NCCN2CCNCC2)c(=O)n(C)c1=O,–,3.83
CC(C)Oc1ccc(NC(=O)c2cc3ccccc3o2)cc1,–,44.4
